Hit rate of the full screen: of about 69,000 compounds, about 8,600 (12%) showed an effect of 50% or more. Shown is part of a subset that was picked to be rich in strong results.
Each molecule was assayed on Plasmodium berghei (assay: Screen against P. berghei liver stage (PbLuc), transformed with Luciferase, at 10uM). Conditions: tested at 10 uM.
Format: functional, HepG2

**Q.** Which INHIBITION does the source give for `COc1cc(C(=O)O)ccc1OCC(=O)NCCc1ccccc1` here?
**A.** Its INHIBITION is 37.4%.

**Q.** `CNc1ncc(-c2csc(NC(=O)C[C@H]3COCCN3)n2)cn1` was tested. Which INHIBITION did it give?
**A.** The INHIBITION was 24.8%.

**Q.** With `O=C(CCn1cnnn1)N1CCCC(CO)(CCCc2ccccc2)C1` (stereo unspecified) as the molecule, how does the INHIBITION read?
**A.** Its INHIBITION is 23.1%.

**Q.** With `COCCCSc1ccc(NCc2scnc2C)cc1` as the molecule, how does the INHIBITION read?
**A.** The INHIBITION was 95.4%.

**Q.** Which INHIBITION does the source give for `COc1ccnc(N2CCC(=O)N(CC3CC3)C(C(C)C)C2)n1` (stereo unspecified) here?
**A.** Its INHIBITION is 50.3%.

**Q.** For `COc1ccc(CNC(C)Cn2cccn2)cc1OC` (stereo unspecified), which INHIBITION is on record?
**A.** The INHIBITION was 27.8%.

**Q.** `CCC(=O)N1CCC2(CC1)COCCN2Cc1ccc(F)cc1` was tested. Which INHIBITION did it give?
**A.** The INHIBITION was 66%.

**Q.** `N#CC1Sc2nnc(-c3ccccc3F)n2N=C1N` (stereo unspecified) was tested. Which INHIBITION did it give?
**A.** The INHIBITION was 11.6%.

**Q.** How did the INHIBITION turn out when `CCC(C)(CNC(=O)c1ccon1)NC(=O)c1ccon1` (stereo unspecified) was run?
**A.** Its INHIBITION is -13.7%.

**Q.** Which INHIBITION does the source give for `COc1ccc(CNc2nc(C3CC3)nc3c(C)nn(C)c23)cc1` here?
**A.** The INHIBITION was -26.1%.

**Q.** For `Cc1csc(CNC(=O)Nc2ccc3c(c2)OCO3)n1`, which INHIBITION is on record?
**A.** Its INHIBITION is -51.9%.

**Q.** For `O=C1CSC(C(F)(F)F)c2c(O)nn(C3CCCCC3)c2N1` (stereo unspecified), which INHIBITION is on record?
**A.** The INHIBITION was 38.1%.

**Q.** For `Cc1ccc(N2CC3(COCCN(Cc4cccnc4)C3)OCC2=O)s1` (stereo unspecified), which INHIBITION is on record?
**A.** Its INHIBITION is 39.2%.

**Q.** For `COCCCN1Cc2cccc(NC(=O)c3ccccc3C)c2C1`, which INHIBITION is on record?
**A.** The INHIBITION was 40.6%.

**Q.** With `O=c1cc(Cn2ccnc2)nc2n1CCCN(S(=O)(=O)C1CC1)C2` as the molecule, how does the INHIBITION read?
**A.** The INHIBITION was -10.2%.

**Q.** `CCc1c(O)nc(SCC(=O)Nc2ccccc2)n(C(C)CC)c1=O` (stereo unspecified) was tested. Which INHIBITION did it give?
**A.** Its INHIBITION is 56.1%.

**Q.** How did the INHIBITION turn out when `CN(C)CCNC(=O)c1cc(-c2cnc(N3CCCC3)nc2)cn1C` was run?
**A.** Its INHIBITION is 63.7%.

**Q.** With `Cc1cc(C2NC(=O)CN2Cc2ccc(Br)cc2)cc(C)c1O` (stereo unspecified) as the molecule, how does the INHIBITION read?
**A.** Its INHIBITION is 60.4%.

**Q.** How did the INHIBITION turn out when `CCOc1ccc(C(=O)CC(SC2CCCCC2)C(=O)O)cc1` (stereo unspecified) was run?
**A.** Its INHIBITION is 16.1%.

**Q.** How did the INHIBITION turn out when `COc1ccccc1OC1CCN(Cc2cccnc2)CC1` was run?
**A.** The INHIBITION was 5.91%.

**Q.** `CC(C)=CCN1C[C@@H]2CC[C@H]1CN(C(=O)c1ccc(S(N)(=O)=O)cc1)C2` was tested. Which INHIBITION did it give?
**A.** The INHIBITION was 39.4%.

**Q.** How did the INHIBITION turn out when `O=C(NCCCO)C1(N2CCCCC2)Cc2ccccc2C1` was run?
**A.** The INHIBITION was 0.818%.

**Q.** Which INHIBITION does the source give for `C=c1ncsc1=C1NN=C(C2CCCN2C(=O)Cn2cccn2)O1` (stereo unspecified) here?
**A.** The INHIBITION was 19.24%.

**Q.** Which INHIBITION does the source give for `CN1CCOC(CN(C(=O)CC2CCCC2)c2nccs2)C1` (stereo unspecified) here?
**A.** The INHIBITION was 55.5%.

**Q.** `CCc1ccc(CN2CCN(c3ncc(Cl)cn3)CC2)nc1` was tested. Which INHIBITION did it give?
**A.** Its INHIBITION is 50.1%.

**Q.** `Oc1ccc2oc3c(c2c1CN1CCOCC1)CCCC3` was tested. Which INHIBITION did it give?
**A.** Its INHIBITION is -115%.

**Q.** Which INHIBITION does the source give for `NC(=O)CSc1ccccc1NCc1nc(Cc2ccccc2)no1` here?
**A.** The INHIBITION was -75.4%.

**Q.** With `CCc1ccc2c(c1)C(CCNC(=O)CCc1ccsc1)C(=O)N2` (stereo unspecified) as the molecule, how does the INHIBITION read?
**A.** Its INHIBITION is 26.7%.

**Q.** How did the INHIBITION turn out when `CC(C)Nc1nc(C(=O)Nc2ccccn2)cs1` was run?
**A.** Its INHIBITION is -42.1%.

**Q.** Which INHIBITION does the source give for `O=C(c1ccoc1)N1CCC(NCc2ccccc2Cl)CC1` here?
**A.** Its INHIBITION is 7.81%.

**Q.** How did the INHIBITION turn out when `Cc1ccsc1C(=O)NC(C)c1ccc2c(c1)CCC(=O)N2` (stereo unspecified) was run?
**A.** The INHIBITION was 11.7%.

**Q.** How did the INHIBITION turn out when `CC(NCc1ccc(Cl)o1)c1nnc2n1CCCC2` (stereo unspecified) was run?
**A.** Its INHIBITION is 15.1%.

**Q.** For `CCN(Cc1nc(COC)no1)Cc1cc2ccc(F)cc2[nH]c1=O`, which INHIBITION is on record?
**A.** The INHIBITION was 0.546%.

**Q.** With `CCCNc1ccc(C(=O)NCCc2ccc(Cl)cc2)cn1` as the molecule, how does the INHIBITION read?
**A.** The INHIBITION was -71.5%.

**Q.** How did the INHIBITION turn out when `O=C(CCn1cc(Cl)cn1)N1C[C@H]2CC[C@@H](C1)N(Cc1ccccn1)C2` was run?
**A.** The INHIBITION was -29.1%.

**Q.** With `CSCC(=O)N1C[C@@H]2CC[C@H]1CN(Cc1ccccc1)C2` as the molecule, how does the INHIBITION read?
**A.** The INHIBITION was -79.7%.

**Q.** For `Cc1ncc(C(=O)NCCNc2ncnc3sccc23)s1`, which INHIBITION is on record?
**A.** Its INHIBITION is 77.1%.

**Q.** With `COc1cc(N2C[C@@H]3COC[C@]3(COCc3ccncc3)C2)ncn1` as the molecule, how does the INHIBITION read?
**A.** The INHIBITION was 34.6%.

**Q.** Which INHIBITION does the source give for `O=C(CCC(=O)Nc1nnc(C(F)(F)F)s1)NCC1CCCO1` (stereo unspecified) here?
**A.** The INHIBITION was 0.207%.

**Q.** With `CCCNC(=O)c1cnc(N(C)C)nc1COC` as the molecule, how does the INHIBITION read?
**A.** Its INHIBITION is -10.3%.

**Q.** `CCN1CCc2[nH]cnc2C12CCN(C(=O)CCc1cccs1)CC2` was tested. Which INHIBITION did it give?
**A.** The INHIBITION was 26%.

**Q.** For `CCc1ccc(S(=O)(=O)NCCOc2ccc3nnc(C)n3n2)s1`, which INHIBITION is on record?
**A.** Its INHIBITION is 31%.

**Q.** Which INHIBITION does the source give for `CCc1nccn1-c1cccc(C2CCCN2)n1` (stereo unspecified) here?
**A.** The INHIBITION was 31.3%.

**Q.** For `CCc1ccc(CNC[C@H]2C[C@@H](CO)N(C)[C@H]2c2ccccc2F)o1`, which INHIBITION is on record?
**A.** Its INHIBITION is -3.96%.

**Q.** For `Cc1nc2cc(=O)[nH]n2c(C)c1CC(=O)NCc1ccoc1`, which INHIBITION is on record?
**A.** The INHIBITION was 15.465%.

**Q.** With `CCC1=N[C@@]2(CC[C@@H]3CN(CC)C[C@@H]32)C(=O)N1C` as the molecule, how does the INHIBITION read?
**A.** Its INHIBITION is 23.1%.

**Q.** For `COc1cccc(C(CO)NC(=O)Cc2cccc(C)c2)c1` (stereo unspecified), which INHIBITION is on record?
**A.** The INHIBITION was 53.4%.

**Q.** With `COc1cccc(-n2nnc(C(=O)N3CCCCCC3)c2C)c1` as the molecule, how does the INHIBITION read?
**A.** Its INHIBITION is 2.845%.

**Q.** How did the INHIBITION turn out when `Fc1cnc(N2CCCn3cnc(COc4cccnc4)c3C2)nc1` was run?
**A.** The INHIBITION was 4.68%.

**Q.** Which INHIBITION does the source give for `CC(C)CC(NC(=O)Nc1ccc(F)c(Cl)c1)C(=O)O` (stereo unspecified) here?
**A.** Its INHIBITION is -20.3%.

**Q.** With `O=C(Nc1ccc(Cl)cn1)c1nn(C2CCS(=O)(=O)C2)c2c1CCCC2` (stereo unspecified) as the molecule, how does the INHIBITION read?
**A.** The INHIBITION was 83.9%.

**Q.** `O=C(NCC1CCCCC1)NC1CCCc2c1cnn2CCO` (stereo unspecified) was tested. Which INHIBITION did it give?
**A.** Its INHIBITION is 55.1%.

**Q.** With `Cc1nc(C)n(C2CCCN(C(=O)c3ncoc3C(C)C)C2)n1` (stereo unspecified) as the molecule, how does the INHIBITION read?
**A.** Its INHIBITION is 38.5%.

**Q.** Which INHIBITION does the source give for `Cn1nc(N2CCCC(C(=O)Nc3nc4ccccc4[nH]3)C2)ccc1=O` (stereo unspecified) here?
**A.** The INHIBITION was 51%.

**Q.** With `CCOCCN1CCN(CCC(=O)N2CCCCC2)CC1` as the molecule, how does the INHIBITION read?
**A.** Its INHIBITION is 64.1%.

**Q.** How did the INHIBITION turn out when `CC(C)CSCCN1CCN(S(C)(=O)=O)CC1` was run?
**A.** The INHIBITION was 45.3%.

**Q.** `Cc1cnn(CC2CCCN2C(=O)c2ccc(F)c(F)c2)c1` (stereo unspecified) was tested. Which INHIBITION did it give?
**A.** The INHIBITION was -63.3%.

**Q.** For `O=C1[C@H]2CN(Cc3cccs3)C[C@H]2CN1c1ccsc1`, which INHIBITION is on record?
**A.** Its INHIBITION is 14.8%.

**Q.** For `CCc1ncncc1C(=O)NCCNc1ncnc2sccc12`, which INHIBITION is on record?
**A.** Its INHIBITION is 41.3%.

**Q.** How did the INHIBITION turn out when `Cc1nnc(NC(=O)NCc2ccoc2)s1` was run?
**A.** Its INHIBITION is -19.9%.

**Q.** Which INHIBITION does the source give for `O=C(NC[C@H]1OC[C@@H]2CCN(Cc3ccco3)C[C@@H]21)c1ccnnc1` here?
**A.** The INHIBITION was 6.72%.

**Q.** How did the INHIBITION turn out when `Cc1nc(C)c(C(C)NCc2c(C)nn(C)c2N(C)C)s1` (stereo unspecified) was run?
**A.** Its INHIBITION is -15.1%.

**Q.** For `Cc1nn(C)cc1C(C)Nc1ncnc2sccc12` (stereo unspecified), which INHIBITION is on record?
**A.** The INHIBITION was 27.5%.

**Q.** `CC(C)[C@H]1COC(=O)N1CC(=O)N1CCN(C(=O)c2ccco2)CC1` was tested. Which INHIBITION did it give?
**A.** The INHIBITION was 7.6%.

**Q.** With `O=C1CCC(=O)c2oc3ccc(Br)cc3c2N1` as the molecule, how does the INHIBITION read?
**A.** The INHIBITION was 0.207%.

**Q.** Which INHIBITION does the source give for `c1ccc(CCc2n[nH]c(CCN3CCCCC3)n2)cc1` here?
**A.** The INHIBITION was 38.5%.

From ChEMBL document CHEMBL4513216, “Probing the Open Global Health Chemical Diversity Library for Multistage-Active Starting Points for Next-Generation Antimalarials” (ACS Infect Dis, 2020)
